SMILES strings stand for the structures. Several values for one entry are separate records, joined by “and”; a condition that tells them apart may be missing. Equal entries are not always repeated. Activity calls are given as the source filed them. Rule as the data show it, unless noted: active = parasite load remaining mostly below about 12% (no sharp cut-off); inactive = mostly above about 10%.

One assay is described as follows: liver-stage malaria parasite growth inhibition, primary screen, cell-based, HepG2, luciferase luminescence, HepG2 viability (AID 624349).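 Also: 100% = mean of DMSO negative control wells on the same plate.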 The following applies: P. berghei liver stage in HepG2, luciferase luminescence, concentration not given here; parasite load remaining: stronger effect = lower value; viability: measured here: HepG2 viability without parasites.
Turning to `CCOC(=O)Oc1c(OC)cc(C(=O)O[C@@H]2C[C@@H]3CN4CCc5c([nH]c6cc(OC)ccc56)[C@H]4C[C@@H]3[C@H](C(=O)OC)[C@H]2OC)cc1OC`, the viability came out at 98.5% and the parasite load remaining is -14.9% (active).

Take `CCC(NC(C)C)C(O)c1ccc(O)c2[nH]c(=O)ccc12` (stereo unspecified): the viability amounted to 98.2% and the parasite load remaining is 40.1% (inactive).

Consider `CC(C)CC(=O)N[C@H](C(=O)NC(C(=O)NC(CC(C)C)[C@@H](O)CC(=O)N[C@@H](C)C(=O)N[C@@H](CC(C)C)[C@@H](O)CC(=O)O)C(C)C)C(C)C` (stereo partly specified), for which the viability came to 180% and the parasite load remaining was 20.9% (inactive).

In the case of `CC(C)(C)NCC(O)COc1cccc2c1CC(O)C(O)C2` (stereo unspecified), the parasite load remaining is 84.5% (inactive) and the viability worked out at 104%.

Regarding `c1ccc(-c2[nH]ncc2-c2ccnc3ccccc23)nc1`, the parasite load remaining is 38% (inactive) and the viability amounted to 62.8%.

In the case of `CN1CC[C@]23c4ccccc4N[C@H]1[C@]21CCN(C)[C@H]3Nc2ccccc21`, the parasite load remaining is 122% (inactive) and the viability was determined as 96.8%.

Regarding `Nc1ncnc2c1c(I)cn2[C@@H]1O[C@H](CO)[C@H](O)C1O` (stereo partly specified), the parasite load remaining is 129% (inactive) and the viability amounted to 64.4%.

In the case of `CC12CCC3c4ccc(OC(=O)c5ccccc5)cc4CCC3C1CCC2O` (stereo unspecified), the viability worked out at 95.7% and the parasite load remaining was 35.5% (inactive).

For `C[C@@H]1C(=O)O[C@H]2CC34[C@H]5C[C@@H](C(C)(C)C)[C@]36[C@@H](OC(=O)[C@@H]6O)O[C@@]4(C(=O)O5)[C@]21O` (stereo partly specified), the viability stood at 99.1% and the parasite load remaining was 93.7% (inactive).

`COC(=O)[C@@H]1CC(=O)O[C@H](C)C/C=C/C=C/[C@H](O)[C@H](C)C[C@H](CC=O)[C@H](OC2O[C@H](C)[C@@H](OC3C[C@@](C)(O)[C@@H](OC(=O)CC(C)C)[C@H](C)O3)[C@H](N(C)C)[C@H]2O)[C@H]1OC` (stereo partly specified): the parasite load remaining was 340% (inactive) and the viability was 138%.

Take `Oc1cccc(-c2nc(N3CCOCC3)c3sccc3n2)c1`: the parasite load remaining was 50.9% (inactive) and the viability came to 83.2%.

`CC(C)(CO)C(O)C(=O)NCCC(=O)O` (stereo unspecified): the viability came out at 105% and the parasite load remaining is 190% (inactive).

For `CCC(C)[C@H]1O[C@]2(CC[C@@H]1C)C[C@@H]1C[C@@H](C/C=C(\C)[C@@H](OC3C[C@H](OC)C(O[C@H]4C[C@H](OC)[C@@H](O)[C@H](C)O4)[C@H](C)O3)[C@@H](C)/C=C/C=C3\CO[C@@H]4[C@H](O)C(C)=C[C@@H](C(=O)O1)[C@]34O)O2` (stereo partly specified), the viability was determined as 90.4% and the parasite load remaining was 54.4% (inactive).

For `CNS(=O)(=O)c1ccc(NC(=O)c2ccccc2C(=O)O)cc1` (tested in a mixture with another compound), the parasite load remaining is 59.7% (inactive) and the viability is 106%.

Consider `CC(C)=CCC/C(C)=C/CC1=C(C)C(=O)c2ccccc2C1=O`, for which the parasite load remaining was 76.4% (inactive) and the viability came to 75.8%.

Regarding `CC/C=C\C/C=C\C/C=C\C/C=C\C/C=C\CCCC(=O)OCC`, the parasite load remaining is 31% (inactive) and the viability worked out at 94%.

Regarding `CC1OC(O[C@H]2/C=C/C=C/C=C/C=C/C=C/C=C/C=C/[C@H](C)[C@@H](O)[C@@H](C)[C@H](C)OC(=O)CC(O)CC(O)CCC(O)C(O)CC(O)CC3(O)C[C@H](O)C(C(=O)O)C(C2)O3)C(O)[C@H](N)C1O` (stereo partly specified), the parasite load remaining is 85.7% (inactive) and 73.7% (inactive); the viability was 73.8% and 92.4%.

Consider `CCC(=O)O[C@H]1CCC2C3CCc4cc(O)ccc4C3CC[C@@]21C` (stereo partly specified), for which the parasite load remaining was 105% (inactive) and 44.5% (inactive); the viability was 66.4% and 92.8%.

In the case of `CC(=O)OCC(=O)[C@@]1(O)CC[C@H]2[C@@H]3CCC4=CC(=O)CC[C@]4(C)C3(F)C(=O)C[C@@]21C` (stereo partly specified), the parasite load remaining is 49% (inactive) and the viability was 46.2%.

For `CC(C)[N+]1(C)[C@@H]2CC[C@@H]1CC(OC(=O)C(CO)c1ccccc1)C2` (stereo partly specified), the viability amounted to 107% and the parasite load remaining was 92% (inactive).

Take `Nc1ncnc2c1ncn2C1O[C@H](CO)[C@@H](O)[C@@H]1O` (stereo partly specified): the parasite load remaining was 68.6% (inactive) and the viability was found to be 95.5%.

Regarding `CO[C@H]1CC(O[C@@H]2/C(C)=C/C[C@@H]3C[C@@H](C[C@]4(CC[C@H](C)[C@@H](C5CCCCC5)O4)O3)OC(=O)[C@@H]3C=C(C)/C(=N/O)[C@H]4OC/C(=C\C=C\[C@@H]2C)[C@]43O)O[C@@H](C)C1O` (stereo partly specified), the parasite load remaining is 170% (inactive) and 47% (inactive); the viability is 86.8% and 106%.

The nature of a further assay: sensitizers of A549 cells to miR-34 induction, primary screen, imaging, A549 dox-inducible miR-34, nuclei and caspase counts (AID 1347080;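 active = compounds whose cell count with miR-34 switched on is under 0.7 times the count with it off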). The following applies: A549 miR-34 inducible, Hoechst nuclei count, 48 h; stronger effect = lower value; cell number ratio, induced over uninduced.
With `CCOC(=O)Oc1c(OC)cc(C(=O)O[C@@H]2C[C@@H]3CN4CCc5c([nH]c6cc(OC)ccc56)[C@H]4C[C@@H]3[C@H](C(=O)OC)[C@H]2OC)cc1OC`, the fold change was 0.795 (inactive).

In the case of `CCC(NC(C)C)C(O)c1ccc(O)c2[nH]c(=O)ccc12` (stereo unspecified), the fold change is 0.908 (inactive).

As for `CC(C)CC(=O)N[C@H](C(=O)NC(C(=O)NC(CC(C)C)[C@@H](O)CC(=O)N[C@@H](C)C(=O)N[C@@H](CC(C)C)[C@@H](O)CC(=O)O)C(C)C)C(C)C` (stereo partly specified), the fold change was 0.937 (inactive).

As for `CC(C)(C)NCC(O)COc1cccc2c1CC(O)C(O)C2` (stereo unspecified), the fold change was 0.89 (inactive).

As for `c1ccc(-c2[nH]ncc2-c2ccnc3ccccc23)nc1`, the fold change was 0.893 (inactive).

Consider `CN1CC[C@]23c4ccccc4N[C@H]1[C@]21CCN(C)[C@H]3Nc2ccccc21`, for which the fold change was 0.926 (inactive).

In the case of `Nc1ncnc2c1c(I)cn2[C@@H]1O[C@H](CO)[C@H](O)C1O` (stereo partly specified), the fold change was 1.01 (inactive).

On to `CC12CCC3c4ccc(OC(=O)c5ccccc5)cc4CCC3C1CCC2O` (stereo unspecified), for which the fold change is 0.833 (inactive).

As for `C[C@@H]1C(=O)O[C@H]2CC34[C@H]5C[C@@H](C(C)(C)C)[C@]36[C@@H](OC(=O)[C@@H]6O)O[C@@]4(C(=O)O5)[C@]21O` (stereo partly specified), the fold change was 0.905 (inactive).

`COC(=O)[C@@H]1CC(=O)O[C@H](C)C/C=C/C=C/[C@H](O)[C@H](C)C[C@H](CC=O)[C@H](OC2O[C@H](C)[C@@H](OC3C[C@@](C)(O)[C@@H](OC(=O)CC(C)C)[C@H](C)O3)[C@H](N(C)C)[C@H]2O)[C@H]1OC` (stereo partly specified): the fold change was 0.948 (inactive).

Consider `Oc1cccc(-c2nc(N3CCOCC3)c3sccc3n2)c1`, for which the fold change was 0.851 (inactive).

Regarding `CC(C)(CO)C(O)C(=O)NCCC(=O)O` (stereo unspecified), the fold change is 0.839 (inactive).

Regarding `CCC(C)[C@H]1O[C@]2(CC[C@@H]1C)C[C@@H]1C[C@@H](C/C=C(\C)[C@@H](OC3C[C@H](OC)C(O[C@H]4C[C@H](OC)[C@@H](O)[C@H](C)O4)[C@H](C)O3)[C@@H](C)/C=C/C=C3\CO[C@@H]4[C@H](O)C(C)=C[C@@H](C(=O)O1)[C@]34O)O2` (stereo partly specified), the fold change was 1.04 (inactive).

Take `CNS(=O)(=O)c1ccc(NC(=O)c2ccccc2C(=O)O)cc1` (tested in a mixture with another compound): the fold change was 0.903 (inactive).

As to `CC(C)=CCC/C(C)=C/CC1=C(C)C(=O)c2ccccc2C1=O`, the fold change is 0.983 (inactive).

Regarding `CC/C=C\C/C=C\C/C=C\C/C=C\C/C=C\CCCC(=O)OCC`, the fold change was 1.01 (inactive).

With `CC1OC(O[C@H]2/C=C/C=C/C=C/C=C/C=C/C=C/C=C/[C@H](C)[C@@H](O)[C@@H](C)[C@H](C)OC(=O)CC(O)CC(O)CCC(O)C(O)CC(O)CC3(O)C[C@H](O)C(C(=O)O)C(C2)O3)C(O)[C@H](N)C1O` (stereo partly specified), the fold change is 0.94 (inactive).

In the case of `CCC(=O)O[C@H]1CCC2C3CCc4cc(O)ccc4C3CC[C@@]21C` (stereo partly specified), the fold change is 0.912 (inactive).

Consider `CC(=O)OCC(=O)[C@@]1(O)CC[C@H]2[C@@H]3CCC4=CC(=O)CC[C@]4(C)C3(F)C(=O)C[C@@]21C` (stereo partly specified), for which the fold change is 0.875 (inactive).

Take `CC(C)[N+]1(C)[C@@H]2CC[C@@H]1CC(OC(=O)C(CO)c1ccccc1)C2` (stereo partly specified): the fold change is 0.845 (inactive).

For `Nc1ncnc2c1ncn2C1O[C@H](CO)[C@@H](O)[C@@H]1O` (stereo partly specified), the fold change was 0.85 (inactive).

In the case of `CO[C@H]1CC(O[C@@H]2/C(C)=C/C[C@@H]3C[C@@H](C[C@]4(CC[C@H](C)[C@@H](C5CCCCC5)O4)O3)OC(=O)[C@@H]3C=C(C)/C(=N/O)[C@H]4OC/C(=C\C=C\[C@@H]2C)[C@]43O)O[C@@H](C)C1O` (stereo partly specified), the fold change is 0.877 (inactive).
